A selection: hits, their analogues and other compounds. The true share with any hit is near 6.5%.
Spn PMK inh – blocks S. pneumoniae phosphomevalonate kinase. purified PMK, PK/LDH-coupled NADH absorbance 340 nm. inhibition, % at 10 µM. 0.49% of 65,000 active;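 active means top-ranked compounds by inhibition in the single 10 µM screen, taking a fixed number of the strongest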
Abs 340nm – absorbance at 340 nm; 65,000 tested, under 10 active; compound absorbance at 340 nm, fold over control; fold change at 10 µM;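 active means at 10 µM dose, initial 340 nm absorbance at least 2 fold that of control wells; inactive means change under 2 fold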;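 further: initial absorbance extrapolated from kinetic A340 decline of NADH oxidation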
MK inhibit – blocks S. pneumoniae mevalonate kinase | purified MK, PK/LDH-coupled NADH absorbance 340 nm | inhibition, % at 10 µM | 0.48% of 65,000 active | AID 555;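 active means ranked among the strongest by inhibition in the single 10 µM screen, a fixed top-ranked set picked for dose follow-up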
Spn DPM-DC inh – blocks S. pneumoniae diphosphomevalonate decarboxylase; purified DPM-DC, PK/LDH coupled NADH fluorescence; calls only at 10 µM; 0.49% of 65,000 active;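 active means the 320 compounds with the highest percent inhibition in the single-dose primary screen, excluding strongly autofluorescent ones, cut at about 32% in these data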;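 further: kinetic rate of NADH fluorescence loss reporting ADP formed by the decarboxylase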
Autofluor 339 – intrinsic fluorescence of library compounds, ex339/em460 – biochemical, MLSMR library, data from DPM-DC assay, artefact control, profiling panel. compound autofluorescence, ex339/em460 nm, NADH buffer; stronger effect = higher value; 1 = no-compound wells, NADH background. fluorescence fold increase at 10 µM. 5.5% of 65,000 active. AID 709;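 active means at 10 µM, mean starting fluorescence two-fold or more over control wells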;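 further: signal is the first read of a kinetic run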
NADH enzymes – inhibitors of enzymes used to reach an NAD/NADH endpoint; coupled PK/LDH NADH assays, four targets; IC50, µM (top dose mostly 10 µM); 0.02% of 65,000 active;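 active means single-dose screening hits from any of four coupled enzyme assays that gave an IC50 when retested across doses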;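 further: the DPM-DC format reads NADH fluorescence rather than 340 nm absorbance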
Each line names hits and unclear results; the compound was inactive in the other large screens.

O=C(c1cc(C2CC2)on1)N1CCN(c2ccc(F)cc2)CC1	none
CCc1ccccc1NC(=O)CN1C(=O)C2CCCN2c2ncc(Cl)cc21 (centres undefined)	none
CCOC(=O)N1CCN(C(=O)c2cn(CCOC)c(=O)c3c2c2ccccc2n3C)CC1	Autofluor 339 4.3 (not shown: Spn DPM-DC inh)
COc1ccccc1-n1cc(C(=O)NCC(=O)N2CCN(c3ccccn3)CC2)c2ccccc2c1=O	none
Cc1ccc(NC(=O)c2oc3ccc(S(=O)(=O)N4CCOCC4)cc3c2C)cc1C	Autofluor 339 3.12 (not shown: Spn DPM-DC inh)
CCOC(=O)c1ccc(NC(=O)CN2C(=O)CSC2=O)cc1	none
CCOc1ccc2[nH]c(=O)c(CN(CC3CCCN3CC)C(=O)NCc3ccccc3)cc2c1 (centres undefined)	Autofluor 339 3.4 (not shown: Spn DPM-DC inh)
COc1ccc(C2C=C(C)Nc3nc(SC)nn32)cc1 (centres undefined)	Autofluor 339 5.07 (not shown: Spn DPM-DC inh)
COC(=O)C1=C(C)NC(C)=C(C(=O)OC)C1c1cc2cc(C)ccc2[nH]c1=O	Autofluor 339 2.7
O=C(CSc1nc2cc(Cl)ccc2s1)N1CCN(C(=O)c2ccco2)CC1	none
CN(C)C(=O)COc1ccc2ccc(=O)oc2c1	Autofluor 339 2.16 (not shown: Spn DPM-DC inh)
CN(C)CCCN1C(=O)C(=O)/C(=C(/O)c2ccc3c(c2)OCCO3)C1c1ccccn1 (centres undefined)	none
CCOC(=O)CC(=O)CSc1nc(-c2cccnc2)ccc1C#N	Autofluor 339 2.11 (not shown: Spn DPM-DC inh)
COc1ccc(OC)c(S(=O)(=O)Nc2ccc(O)c(Sc3ncn[nH]3)c2)c1	none
Cc1c(C(=O)Nc2ccc(-n3cnnn3)cc2)oc2ccccc12	Autofluor 339 3.77 (not shown: Spn DPM-DC inh)
Cc1ccc(CN2CCSc3ccc(C(=O)N4CCN(c5ncccn5)CC4)cc32)cc1	Autofluor 339 4.93 (not shown: Spn DPM-DC inh)
COc1ccc2[nH]c(=O)c(CN(Cc3cccnc3)C(=O)Nc3ccccc3)cc2c1	Autofluor 339 2.5
O=C(Nc1ccc2oc(-c3ccccc3)nc2c1)c1ccncc1	none
CCCC(=O)N1CCN(c2nc(CC(C)C)c3c(c2C#N)CCC3)CC1	Autofluor 339 2.2 (not shown: Spn DPM-DC inh)
OC1CN=C2C=CC=CN2C1 (centres undefined)	Autofluor 339 2.2
COCCn1c(=S)[nH]c2ccc(N(C)C)cc2c1=O	Autofluor 339 3.81
COc1ccc(OC)c(Nc2cc(-c3ccccc3)nc(N)n2)c1	none
N#Cc1nc(-c2ccco2)oc1N1CCc2ccccc2C1	Autofluor 339 3.8 (not shown: Spn DPM-DC inh)
OCCNc1nc(N2CCN(Cc3ccccc3)CC2)nc2ccccc12	Autofluor 339 2
CCOC(=O)c1c(-c2ccccc2)[nH]c2ccc(O)cc12	Autofluor 339 3.7 (not shown: Spn DPM-DC inh)
N#Cc1c(F)cccc1N1CCOCC1	Autofluor 339 3.1
Nc1c(C(=O)NCCN2CCOCC2)c2nc3ccccc3nc2n1-c1ccc2c(c1)OCO2	Spn DPM-DC inh active
CCN1CCN(C(=O)CCCCCn2c(=O)[nH]c3cc(C(=O)OC)ccc3c2=O)CC1	Autofluor 339 2.63
Cc1nnc2sc(-c3ccncc3)nn12	none
O=C(Nc1cccc(Cl)c1)Nc1ccc2c(c1)OCO2	none
CC(C)Cn1cc(C(=O)N2CCN(c3ccccn3)CC2)c2c3ccccc3n(C)c2c1=O	Autofluor 339 2.09
CC1CCC(NC(=O)CN2C(=O)C3CCCN3c3ncc(Cl)cc32)CC1 (centres undefined)	Autofluor 339 2.3
Cc1cccc(N(CC(=O)NC2CCCCC2)C(=O)c2c(C)noc2C)c1	none
CCOC(=O)C1CCN(C(=O)c2cc(S(=O)(=O)N3CCOCC3)c(Cl)cc2Cl)CC1	none
CCc1ccc2[nH]c(=O)c(CN(CCCN3CCOCC3)C(=O)Nc3ccccc3)cc2c1	none
COc1ccc(N2CCN(CCNC(=O)c3cccn4c(=O)c5ccc(Cl)cc5nc34)CC2)cc1	none
CN1CC(=O)NC1=NC(=O)c1cc(F)c(F)cc1Cl	none
O=C(NC1CCCCC1)N(CCN1CCOCC1)Cc1cc2cc3c(cc2[nH]c1=O)OCCO3	Autofluor 339 4.4 (not shown: Spn DPM-DC inh)
COc1ccc(C(C#N)C2(C)OCCO2)cc1OC (centres undefined)	none
CCC(NC(=O)OC(C)(C)C)C(=O)Oc1ccc2c3c(c(=O)oc2c1)CCC3 (centres undefined)	Autofluor 339 3.65 (not shown: Spn DPM-DC inh)
CCOC(=O)Cc1c(C)c2ccc(N(CC)CC)cc2oc1=O	Autofluor 339 4.37 (not shown: Spn DPM-DC inh)
Cc1ccc(-c2nc(C#N)c(NCc3ccco3)o2)cc1	Autofluor 339 3.7 (not shown: Spn DPM-DC inh)
CCCC(=O)Nc1ccc2oc(-c3ccncc3)nc2c1	Autofluor 339 3.6 (not shown: Spn DPM-DC inh)
COc1cccc(-n2nnnc2SCC(=O)c2cc(OC)ccc2OC)c1	Autofluor 339 2.4
CC1(C)Cc2ccccc2-c2nnc(SCC(=O)N3CCN(c4ccccc4)CC3)n21	none
c1coc(-c2nn3c(Cn4nnc5ccccc54)nnc3s2)c1	none
CCOc1ccccc1NC(=O)Cn1nnc(-c2ccc(OCC)c(OCC)c2)n1	none
CC(=O)C(C)Oc1ccc2c3c(c(=O)oc2c1C)CCCC3 (centres undefined)	Autofluor 339 3.8 (not shown: Spn DPM-DC inh)
CN1C(=O)c2ccccc2N(C)C1c1ccc2c(c1)OCO2 (centres undefined)	Autofluor 339 3.9 (not shown: Spn DPM-DC inh)
CCCCOc1ccc(-c2nnn(CC(=O)Nc3ncc(CC(=O)OCC)s3)n2)cc1	none
Cc1oc2c(C)c3oc(=O)c4c(c3cc2c1C)CCCC4	none
O=c1cc(-c2c(F)c(F)c(F)c(F)c2F)oc2c(F)c(F)c(F)c(F)c12	none
CCCCc1cc2c(c(NC(=O)CC)n1)c(=O)oc1ccccc12	Autofluor 339 2.2
O=C(CNC(=O)c1cccs1)NCCN1CCN(c2ccccc2F)CC1	Spn PMK inh 25
COc1cccc(CC(=O)Nc2nccs2)c1	none
N#Cc1c(-c2ccco2)c2c([nH]c1=S)CCCC2	none
CN1C(=O)CSc2ccc(NC(=O)NCCC3=CCCCC3)cc21	none
COc1cc(CN2CCN(C(=O)CC(C)C)CC2)cc(OC)c1OC	MK inhibit 52.0
CC(NC(=O)NC1CCCCC1)C(c1cccs1)N1CCOCC1 (centres undefined)	none
Cc1ccc(C2CC(C(F)(F)F)n3ncc(C(=O)NCc4ccco4)c3N2)cc1 (centres undefined)	none
CS(=O)(=O)c1nc(-c2cccs2)cc(C(F)(F)F)n1	Autofluor 339 2.23 (not shown: Spn DPM-DC inh)
CCOc1ccccc1CN(Cc1ccco1)S(=O)(=O)c1ccc(-n2cnnn2)c(OC)c1	none
COc1ccc(S(=O)(=O)N2CCN(C3CCCCCCC3)CC2)cc1	Spn PMK inh 29.0
COc1cc(-c2nnc(-c3cccs3)o2)cc(OC)c1OC	Autofluor 339 2.51
COc1ccc(-c2cc(C(F)(F)F)nc(SCC(=O)Nc3cc(C)on3)n2)cc1	Autofluor 339 3
Cc1cccc(NC(=O)Cn2cnc3sc(C)c(S(=O)(=O)N4CCC(C)CC4)c3c2=O)n1	none
C=C(C)CSc1nc(N)cc(=O)[nH]1	none
CC1CCCN(c2ncnc3c2cnn3-c2ccccc2)C1 (centres undefined)	none
CCOC(=O)c1[nH]c2ccc(OC)cc2c1NC(=O)CCN1CCC(C)CC1	Autofluor 339 2.5 (not shown: Spn DPM-DC inh)

Screening data deposited in PubChem BioAssay by SRMLSC.
